# HT1080-NT tox: kills 2HG-producing HT-1080-NT fibrosarcoma cells. Potency, µM (top dose mostly 46.1 µM), without a hit: at the highest dose activity, negative = less viability, hits mostly cytotoxic. 360,000 tested, 1.6% active. HT-1080-NT fibrosarcoma viability, CellTiter-Glo ATP luminescence, 48 h. AID 686970;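 note: NT is the 2HG producing partner of a matched IDH1 knockdown line; potency is the fitted concentration of half-maximal effect; 0% = DMSO-treated cells and -100% = media-only wells without cells; nearly all actives have a fitted effect of over 55% in size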
#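 Viability by CellTiter-Glo luminescence after 48 h compound exposure at 37C of HT-1080-NT cells (750/well, RPMI, 5% FBS). % activity scaled between DMSO wells and medium-only wells, then curve-fitted and categorized by curve class.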
# DT40 TDP1 no CPT: qHTS for Inhibitors of human tyrosyl-DNA phosphodiesterase 1 (TDP1): qHTS in cells in absence of CPT. Potency, µM (series often up to 46.2 µM), inactives show at the top dose activity change, negative = growth inhibition, hits mostly inhibitors. 420,000 tested, 15% active. AID 686978, 2013. DT40 Tdp1-/- hTDP1 cells, no CPT, ATP luminescence, 48 h; note: potency is the fitted concentration of half-maximal effect; nearly all actives have a fitted effect of over 55% in size
#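 Luminescent ATP content (CellTiter-Glo) served as the growth readout. Knockout chicken DT40 cells expressing human TDP1 were exposed to compounds without camptothecin for a minimum 48 hr at 37 °C.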
# DT40 TDP1 CPT: growth inhibition of DT40 Tdp1-/-;hTDP1 cells with camptothecin (screen for TDP1 inhibitors) | 420,000 tested, 12% active | Potency, µM (titrated, usually from 46.2 µM), for the others: at the highest dose activity change, negative = growth inhibition, hits mostly inhibitors | chicken DT40 Tdp1-/-;hTDP1 cells + 20 nM CPT, ATP luminescence, 48 h; note: potency is the fitted concentration of half-maximal effect; nearly all actives have a fitted effect of over 55% in size
#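 Chicken DT40 Tdp1-/- cells stably complemented with human TDP1 were seeded at 400 cells/well in medium containing 20 nM camptothecin, exposed to pin-transferred compounds, and grown at 37 °C for at least 48 hr. Viability was read as ATP luminescence.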
# HT1080 IDH1KD tx: toxicity to HT-1080 IDH1 knockdown cells (counter line); HT-1080 IDH1 knockdown viability, ATP luminescence, 48 h; Potency, µM (series often up to 46.1 µM), for the others: at the top dose activity, negative = toxicity, usual class: cytotoxic; 360,000 tested, 2% active; AID 686971;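 note: potency is the fitted concentration of half-maximal effect; 0% = DMSO wells and -100% = cell-free medium wells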
#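 Cytotoxicity counter-line: IDH1KD HT-1080, 48 h, CellTiter-Glo. Curves classed by r2, magnitude and activity.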
# IL-1B inflam inh: inhibitors of inflammasome signaling (IL-1 beta secretion); activity change, % at 57.5 µM; THP-1 LPS/ATP IL-1B secretion, AlphaLISA, 16 h; hits give low values; AID 743279; 360,000 tested, 4.7% active; in the data active = activity change below about -50%; inconclusive = mostly about -30% to -49%
#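 THP-1 cells pretreated 1 hr with compounds (up to 57.5 uM final), then stimulated with LPS (250 ng/mL final) plus ATP (1.25 mM final); secreted IL-1B measured by AlphaLISA after 16 hr, decreased signal indicating inhibition.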
# The depositor's hits bear a star; ? = inconclusive; . = no result given; [ ] = another dose, or the depositor's remark. This is a sample that favours compounds with a hit; in the whole collection about 19% have one here. Unless noted, calls come from the whole dose curve; as a rule, active = well fitted curve in the direction sought with a large enough effect; inconclusive = small, poorly fitted or top-dose-only effect, or another doubt; inactive = no such curve, though single readings can be large; an effect the other way counts as inactive or inconclusive. Unless noted, % is set by controls: 0 for no effect and ±100 for the full control effect.
SMILES,HT1080-NT tox,DT40 TDP1 no CPT,DT40 TDP1 CPT,HT1080 IDH1KD tx,IL-1B inflam inh
Cc1ccc(-c2nn(-c3ccccc3)cc2/C=N/NC(=O)c2ccncc2)o1,-26%,23µM*,?,?,-16
O=C(O)C#CC(=O)O,.,-2%,0%,.,.
CC(=O)Nc1cccc(C(=O)OC(C(=O)c2ccc(C)c(C)c2)c2ccccc2)c1 (stereo not given),-4%,16µM*,16µM*,-21%,-8
Cc1cccc(CCNC(=O)CCc2c(C)nc3c(-c4ccc(F)cc4)c(C)nn3c2C)c1,.,9.2µM*,?,.,.
N#Cc1ccccc1Sc1ccccc1C(=O)OCc1nnc(-c2ccccc2)o1,-7%,?,?,-4%,2
CCC(=O)N/C(N)=N/c1nc(C)c2cc(C)c(C)cc2n1,7%,?,-21%,2%,.
Cc1noc(C)c1C(=O)OCC(=O)/C=C1/N(C)c2ccccc2C1(C)C,6%,12µM*,?,0%,29
O=C(NC(=S)Nc1nc(-c2cccc([N+](=O)[O-])c2)cs1)c1cc(Cl)ccc1Cl,24%,16µM*,-83%,12%,-2
CC(C)N1C(=O)C(O)(c2c[nH]c3ccccc23)c2ccccc21 (stereo not given),.,?,-22%,.,.
CC[C@]1(c2ncc[nH]2)Cc2ccccc2O1,.,24µM*,?,.,.
Cc1ccccc1CNC(=O)CN1C(=O)CSc2ccc(S(=O)(=O)N(C)C)cc21,.,-2%,?,.,.
CCOC(=O)[C@@H]1CCN(Cc2ccccc2)C[C@H]1c1ccccc1,-5%,23µM*,?,-16%,-9
CCOc1ccccc1N1CC(C(=O)N(C)Cc2cccnc2)CC1=O (stereo not given),6%,2%,11%,12%,12
CC(C)CCNC(=O)c1ccc2nc(CCc3ccccc3)oc2c1,.,-19%,8%,.,.
COCCCNC(=O)c1ccc(N2CCCC2)c(NS(=O)(=O)c2ccc(C)cc2)c1,7%[9.24 µM],?,-27%,?,-5
CCCCCCc1ccc(N2C[C@H](Cc3ccccc3)[C@@H](CC(=O)NCc3ccc(OC)cc3)C2=O)cc1,-25%,13µM*,13µM*,-6%,0
CN1CCCC1CCOC(C)(c1ccccc1)c1ccc(Cl)cc1 (stereo not given),16µM*,16µM*,?,?,?
C=CCn1c(N)c(C(=O)NCCC2=CCCCC2)sc1=S,1%,?,-22%,1%,0
O=C1CC(c2nc3ccccc3n2CCCCOc2ccccc2)CN1c1ccccc1Cl (stereo not given),.,15µM*,10µM*,.,.
CC(=O)c1cccc(NC(=O)COc2ccccc2C(=O)c2cc(C#N)c(=O)n(C3CCCCC3)c2)c1,-1%,12µM*,?,-3%,-3
CCCCn1nnnc1C(c1cc2ccccc2o1)N1CCN(CC(=O)NC(C)C)CC1 (stereo not given),-1%,?,-18%,1%,-7
Cc1cccc2cc(CN(CC3CCCO3)C(=O)c3cccc(F)c3)c(N(C)C)nc12 (stereo not given),.,-5%,3%[9.04 µM],.,.
COc1ccc(NC(=O)Nc2nnc(N3CCCCC3C)s2)cc1OC (stereo not given),20%,-20%,5%,-2%,4
CN(CCc1ccccn1)Cc1ccc(Cl)cc1,5%[9.24 µM],-9%,-4%,-5%,25
OC[C@H]1O[C@@H](c2nc(-c3ccc(CN4CCOCC4)cc3)no2)[C@H](O)[C@@H](O)[C@H]1O,27%,-9%,-14%,18%,23
SMILES,HT1080-NT tox,DT40 TDP1 no CPT,DT40 TDP1 CPT,HT1080 IDH1KD tx,IL-1B inflam inh
CC(C)(C)c1ccc(NC(=O)N2CCCN(c3ccc([N+](=O)[O-])cn3)CC2)cc1,-29%,26µM*,?,?,.
CC(C)N(C(=O)COC(=O)c1ccccc1C(=O)c1ccc(Cl)c([N+](=O)[O-])c1)C(C)C,18µM*,?,?,21µM*,-102*
COCCNC(=S)N1CCC(NC(=O)c2ccco2)CC1,16%,-5%,12%,28%,-19
CCCCCCCCN1C(=O)[C@H](CC(=O)N2CCN(C(=O)C3CC3)CC2)C[C@@]2(C(=O)OC)CC(C)(C)CC=C12,?,15µM*,15µM*,?,-60*
CCN(CC)S(=O)(=O)c1cccc(NC(=O)COc2ncnc3sccc23)c1,-10%,16µM*,?,-16%,18
Cc1c([N+](=O)[O-])cnc(Sc2ccccc2)c1[N+](=O)[O-],?,9.2µM*,?,?,-16
Cc1ccc(Nc2nc(N)nc(CN3CCN(Cc4ccc5c(c4)OCO5)CC3)n2)cc1,-14%,18µM*,18µM*,1%[9.24 µM],?
Cc1ccc2c(c1)[nH]c1c(N3CCN(Cc4ccccc4)CC3)ncnc12,?,4.6µM*,5.8µM*,?,-98*
COc1ccc(NC(=O)CN(C)CC(=O)NCC(=O)Nc2ccc(F)cc2)cc1,7%,4%,5%,2%,10
CCOC(=O)C1=C(C)C(c2ccccc2OC)NC(=S)N1 (stereo not given),-5%,-30%,-2%,-2%,-12
COc1ccc(NC(=O)c2ccc(-c3ccc(-c4noc(C)n4)cc3C)cc2)cc1N1CCN(C)CC1,8.2µM*,2.1µM*,2.6µM*,23µM*,-12
Cc1ccc(N(Cc2cc3ccc(C)cc3[nH]c2=O)C(=O)c2ccco2)c(C)c1,0%,23µM*,?,12%,?
CCCN(CCC)CCCNC(=O)c1ccc2c(Cl)c3c(nc2c1)CCC3,?,18µM*,?,21µM*,-67*
COc1ccc(-c2cc(=O)c3ccc(O)cc3o2)cc1,-15%,?,?,-16%,5
C=Cc1ccc(Cn2c(C)c(C(=O)NCCC#N)sc2=O)cc1,5%,-13%,-2%,3%,-22
Cc1c(CN2CCC(C(=O)Nc3ccc(Oc4ccccc4)nc3)CC2)cnn1C,-1%,14%,11%,5%,27
COc1ccc(OC)c(NC(=O)c2ccc(CSc3nnc(C)s3)cc2)c1,15%,?,-7%,-2%,-60*
COc1ccc(NC(=O)CCc2c(C)nn(-c3ccc(N4CCCC4)nn3)c2C)cc1Cl,.,16µM*,?,.,.
Cc1ccc(S(=O)(=O)N2C[C@H]3N(C(=O)OC(C)C)N(C(=O)OC(C)C)C[C@H](OC(=O)NCc4ccccc4F)[C@@]3(O)C2)cc1,-18%,23µM*,?,-13%,-25
O=C(N/N=C/c1sc(N2CCOCC2)nc1-c1ccccc1)c1ccccc1F,-4%,?,?,0%,29
Cc1ccc(NC(=O)CSc2ccc3c(c2)OCCO3)nc1,0%,-26%,-1%,2%,4
CCN(CC)S(=O)(=O)c1ccc2oc(Nc3ccc4c(c3)OCCO4)nc2c1,-30%,23µM*,16µM*,?,21
O=C(N/N=C/c1ccccn1)c1cccc([N+](=O)[O-])c1,-24%,16µM*,?,?,-96*
COc1ccc(-n2cc(C(=O)N(C)c3cc(C)ccc3OC)c3ccccc3c2=O)cc1,.,21µM*,?,.,.

# High-throughput results (PubChem BioAssay)
